LMP1 NFkB inh = Epstein-Barr LMP1 NF-kappaB reporter inhibition | LMP1-induced NF-kappaB luciferase reporter cells, luminescence | actives 0.69% (n = 350,000) | inhibition, % at 12.5 µM; in the data active = inhibition above about 41%; inconclusive = no clear call, values can overlap the other calls
Shn3 3UTR inh = inhibitors of Schnurri-3 3'UTR reporter in osteoblasts. Clone20 osteoblast Shn3 3'UTR firefly luciferase, 24 h. actives 0.52% (n = 360,000). inhibition, % at 12.5 µM;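 active = mean inhibition of at least 75% with every replicate also reaching 75%; inconclusive = mean inhibition at least 75% but some replicate below; inactive = mean inhibition below 75%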
SRC2 inh = inhibits human steroid receptor coactivator 2 | Q15596 | HEK293 GAL4-SRC2 luciferase reporter, luminescence | inhibition, % at 9 µM | actives 0.17% (n = 370,000) | AID 651957;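 active = inhibition above the mean inhibition of all tested compounds plus 3 SD, set per campaign, cut at about 52% in these data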
SRC1 inh = human NCOA1 inhibition; inhibition, % at 3.6 µM; AID 588354; actives 0.12% (n = 360,000); Q15788; HEK293 GAL4-SRC1 luciferase reporter, luminescence;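 active = inhibition above the campaign mean plus 3 SD, with each screening campaign given its own cutoff, cut at about 60% in these data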
SRC3 inh = inhibitors of human steroid receptor coactivator 3 (SRC3). Q9Y6Q9. HEK293 GAL4-SRC3 luciferase reporter, luminescence. inhibition, % at 3.6 µM. actives 0.17% (n = 360,000). AID 588352;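 active = inhibition above a per-campaign cutoff, the mean of all compounds plus 3 SD, cut at about 60% in these data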;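 also: higher means less SRC3-driven luciferase light from the GAL4 reporter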
LRH-1 inv ag = inverse agonists of human LRH-1 (NR5A2); O00482; HEK293T StAR-luciferase reporter, LRH-1 transfected, 24 h; inhibition, % at 3.6 µM; actives 0.13% (n = 360,000); AID 602396;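 active = inhibition above the mean inhibition of all tested compounds plus 3 SD, cut at about 73% in these data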
A number is an active result; n = inactive; u = inconclusive; x = no result shown. The list is not random: actives were taken first. Their share in the collection is about 1.2%.

SMILES | LMP1 NFkB inh | Shn3 3UTR inh | SRC2 inh | SRC1 inh | SRC3 inh | LRH-1 inv ag
Cc1ccc(NN2C(=O)C=C(c3ccc(Cl)cc3)C2=O)cc1 | n | 99 | n | n | n | n
CCCCCCC(=O)NC1CCCCN(Cc2ccc(C)cc2)C1=O (stereo unspecified) | x | x | n | x | x | x
O=C(O)c1cccc(NC(=O)c2ccc(Cl)c(S(=O)(=O)N3CCCCCC3)c2)c1 | 56.6 | n | n | n | n | n
Cc1c(Nc2ccc3nonc3c2[N+](=O)[O-])c(=O)n(-c2ccccc2)n1C | n | n | n | n | n | n
Cc1cc2oc(=O)cc(CN3CCN(c4ccccc4)CC3)c2cc1Cl | x | n | n | n | n | n
CCOc1ccc(NC(=O)c2ccc(N3CC4CC(C3)c3cccc(=O)n3C4)c(NC(=O)c3cccnc3)c2)cc1 (stereo unspecified) | 60.6 | n | n | n | n | n
CC(=NNC(=S)N1CCN(C2CCCCCC2)CC1)c1ccccn1 | n | 93 | n | 73 | 69 | n
CCOC(=O)CCSc1nc(N2CCOCC2)c2c(c1C#N)CC(C)(C)OC2 | 63 | n | n | n | n | n
COc1ccc(NC(=O)CN2C(=O)NC(C)(c3ccc(C)cc3)C2=O)c([N+](=O)[O-])c1 (stereo unspecified) | 51.2 | n | n | n | n | n
COc1ccccc1-c1cc(C(F)(F)F)nc(S(C)(=O)=O)n1 | n | 97 | n | n | n | n
CC1CC(C)C(=O)C(C(CC2CC(=O)NC(=O)C2)OC(=O)CC(=O)c2ccccc2)C1 (stereo unspecified) | 52 | n | 54 | 80 | 85 | 98
CCOC(=O)c1c2c(n(C)c1C)C(=O)C(=O)c1ccc(Br)cc1-2 | 77 | 94 | n | n | n | n
COC(=O)[C@]12C[C@H](CC(=O)N3CCN(C(=O)C4CC4)CC3)C(=O)N(CCc3ccc(OC)c(OC)c3)C1=C[C@H](C1CCCC1)O[C@@H]2C | x | x | n | x | x | x
COc1cccc(/C=C2\SC(=S)N(CCCC(=O)Nc3ccc(C(=O)O)cc3)C2=O)c1 | n | n | n | n | n | n
Oc1cc(NCc2ccc(Cl)cc2)cc2cccnc12 | 47 | n | n | n | n | n
Nc1cc2ccccc2cc1NS(=O)(=O)N1CCCCC1 | x | x | n | x | x | x
CCOC(=O)N1CCN(C(=O)c2cc(COc3ccc4ncccc4c3)on2)CC1 | n | u | n | n | n | n
O=C1C(F)=CC(COC(c2ccccc2)(c2ccccc2)c2ccccc2)OC1n1cc(F)c(=O)[nH]c1=O (stereo unspecified) | n | 98 | n | n | n | n
CCOC(=O)c1ccc(NC(=S)N2CCSC2c2ccc(Cl)cc2)cc1 (stereo unspecified) | n | n | n | n | n | n
CCCC(=O)OCCNc1cc(Sc2nccn2C)c2nonc2c1[N+](=O)[O-] | n | 95 | n | n | n | n
N=c1n(Cc2ccc(Cl)cc2)c2ccccc2n1CC(O)COc1ccccc1 (stereo unspecified) | n | 85.8 | n | n | n | n
CCn1c(=O)n(CC(=O)N2CCCC2)c(=O)c2ccccc21 | x | x | n | x | x | x
Cc1cc(C(=O)Nc2ccc(S(=O)(=O)Nc3onc(C)c3C)cc2)c(C)o1 | n | n | n | n | n | n
CCS(=O)(=O)c1ncc(Cl)c(C(=O)Nc2ccc(S(=O)(=O)N(C)c3ccccc3)cc2)n1 | 57.0 | 99.5 | n | n | n | n
Cn1c2ccc(F)cc2c2ncn(Cc3ccccn3)c(=O)c21 | n | n | n | n | n | n
SMILES | LMP1 NFkB inh | Shn3 3UTR inh | SRC2 inh | SRC1 inh | SRC3 inh | LRH-1 inv ag
Cc1ccc2nc(-c3ccncc3)cc(-c3ccccc3)c2c1 | n | n | n | n | n | n
CC[C@H](NC(=O)[C@@H](Cc1ccccc1)NC(=O)[C@H]1O[C@@H](n2cnc3c(=O)[nH]c(N)nc32)[C@H](O)[C@@H]1O)c1ccccc1 | x | x | n | x | x | x
COC(=O)C[C@@H]1CC[C@H]2[C@H](COc3ccc(NC(=O)Nc4ccc(Cl)cc4)cc3C(=O)N2C)O1 | x | x | n | x | x | x
CCCCC(CC)CO (stereo unspecified) | n | n | n | n | n | n
Cc1ccccc1Cn1cnc2c(cnn2C(C)(C)C)c1=O | n | n | n | n | n | n
CC(C)C(=O)NC(c1cccc([N+](=O)[O-])c1)c1c(O)ccc2ccccc12 (stereo unspecified) | n | n | n | n | n | n
CC(=O)N1c2cc(S(=O)(=O)N3CCN(c4ccccc4F)CC3)c(Br)cc2CC1C (stereo unspecified) | x | x | n | x | x | x
COc1ccc(S[C@]2(C(=O)NCC(C)C)CC(=O)N[C@@H]2c2ccc(OC)cc2)cc1 | x | x | n | x | x | x
CCOc1cc(-c2sc(Nc3ccccc3)n[n+]2C)ccc1OC | 81 | n | n | n | n | n
Cn1c(=O)c2[nH]c(CCCCCCCCc3nc4ccccc4[nH]3)nc2n(C)c1=O | n | 86 | n | n | n | n
Cc1cc(N2CCCCC2)nc(NCc2ccccc2)n1 | n | 88 | n | n | n | n
COC(=O)C1CN(C2CCCC2)CCS(=O)(=O)N1Cc1cn(Cc2ccc(F)cc2)nn1 (stereo unspecified) | x | x | n | x | x | x
CC(=O)CSc1nnc(-c2ccc3c(c2)OCO3)o1 | n | n | n | n | n | n
CCn1nnc2cc(C(=O)Nc3cc(S(C)(=O)=O)ccc3Cl)ccc21 | n | n | n | n | n | n
CC1=NOC(=O)/C1=C\c1ccc(-c2ccccc2Br)o1 | n | 91 | n | n | n | n
O=C(Cc1cn(Cc2ccccc2)c2ccccc12)Nc1ccc(Nc2cccnc2)c(Br)c1 | x | x | n | x | x | x
COc1ccc2[nH]c3c(c2c1)CCN[C@]31C(=O)N(Cc2ccccc2)c2ccccc21 | x | x | n | x | x | x
COC(=O)C1CN(Cc2ccccc2)CCS(=O)(=O)N1Cc1cn(Cc2cccc(Cl)c2)nn1 (stereo unspecified) | x | x | n | x | x | x
CCN(c1ccccc1)S(=O)(=O)c1ccc(C(=O)Nc2ccncc2)cc1 | n | n | n | n | n | n
O=C(c1ccc(F)cc1F)N(Cc1ccccn1)CC1CCCO1 (stereo unspecified) | x | x | n | x | x | x
Cc1nn(-c2ccccc2)c(Cl)c1C(=O)N1CCN(c2ncnc3c2cnn3-c2ccccc2)CC1 | 53 | n | n | n | n | n
O=C(Nc1cccc2c1CCCC2)c1ccc(Cl)c([N+](=O)[O-])c1 | n | n | n | n | n | n
CCc1ccc(C(=O)Nc2ccc(OC)c(S(=O)(=O)N3CCOCC3)c2)cc1 | n | n | n | n | n | n
Cc1ccccc1CN1CC2=C(CCN(Cc3ccccc3)C2=O)N2CCN=C12 | x | 81.1 | n | n | 62.0 | 85.1
Cc1ccccc1-c1nc(-c2ccccn2)no1 | 61 | n | n | n | n | n

Compound activity (PubChem BioAssay)
